# Tests used:
# [1] = test system: Vero E6 infected with SARS-CoV-2; experiment: morphology score (similarity to uninfected cells); higher = more like uninfected cells; details: 24 h
# [2] = test system: Vero E6 infected with SARS-CoV-2; experiment: SARS-CoV-2 infection rate relative to infected DMSO; higher = more infection, active = 60 or less; details: 24 h
Structure (SMILES),morphology score [1],SARS-CoV-2 infection rate [2]
Cc1cnc(C(=O)O)c[n+]1[O-] [acipimox] (10 µM),0.0683,108% (inactive)
COc1c2ccoc2cc2oc(=O)ccc12 [bergapten] (10 µM),0.0727,108% (inactive)
Cn1c(=O)n(-c2ccc(C(C)(C)C#N)cc2)c2c3cc(-c4cnc5ccccc5c4)ccc3ncc21 (10 µM),0.0712,98% (inactive)
Cc1cccc(-c2n[nH]cc2-c2ccc3ncccc3n2)n1 [repsox] (10 µM),0.188,97% (inactive)
O=c1c2ccccc2oc2ccccc12 [xanthone] (10 µM),0.219,104% (inactive)
CCOC(=O)c1c(/C(C#N)=C\N)c2ccc(Cl)c(Cl)c2n1C (10 µM),-0.0335,105% (inactive)
CC1(C)S[C@@H]2[C@H](NC(=O)C(C(=O)O)c3ccccc3)C(=O)N2[C@H]1C(=O)O (stereo partly specified) [carbenicillin] (10 µM),0.0766,104% (inactive)
Cc1cc(N2CCN([C@@H]3CN[C@H](C(=O)N4CCSC4)C3)CC2)n(-c2ccccc2)n1 [teneligliptin] (10 µM),0.062,112% (inactive)
COc1cc2c(cc1OC)CN(CCc1ccc(NC(=O)c3cccc4c(=O)c5cccc(OC)c5[nH]c34)cc1)CC2 [elacridar] (10 µM),0.0355,102% (inactive)
CN1C2CCCC1CC(NC(=O)c1nn(C)c3ccccc13)C2 (stereo unspecified) [granisetron] (10 µM),-0.16,98.5% (inactive)
CCCCNc1cc(C(=O)O)cc(S(N)(=O)=O)c1Oc1ccccc1 [bumetanide] (10 µM),0.0462,102% (inactive)
C[C@H]1O[C@@H](Oc2c(-c3cc(O)c(O)c(O)c3)oc3cc(O)cc(O)c3c2=O)[C@@H](O)[C@@H](O)[C@@H]1O [myricitrin] (10 µM),0.147,103% (inactive)
CCOc1nc2cccc(C(=O)O)c2n1Cc1ccc(-c2ccccc2-c2noc(=O)[nH]2)cc1 [azilsartan] (10 µM),0.0851,109% (inactive)
CC1(C)[C@H](C(=O)O)N2C(=O)C[C@H]2S1(=O)=O [sulbactam] (10 µM),0.0596,113% (inactive)
NCCCS(=O)(=O)O [tramiprosate] (10 µM),0.072,104% (inactive)
CC(C)N(CCC(=O)c1ccc2ccccc2c1)Cc1ccccc1 (10 µM),0.0866,104% (inactive)
C[C@H]1CNCCCN1S(=O)(=O)c1cccc2cncc(F)c12 [ripasudil] (10 µM),0.438,112% (inactive)
C[C@]12CCC(=O)C=C1CC[C@@H]1[C@@H]2CC[C@@]2(C)[C@H]1CC[C@]2(C)O [17-alpha-Methyltestosterone] (10 µM),0.0827,108% (inactive)
C[C@@H]1O[C@@H](O[C@@H]2[C@@H](O)[C@H](OCCc3ccc(O)c(O)c3)O[C@H](CO)[C@H]2OC(=O)/C=C/c2ccc(O)c(O)c2)[C@H](O)[C@H](O)[C@H]1O [verbascoside] (10 µM),0.0986,104% (inactive)
CCCc1nc2c(C)cc(-c3nc4ccccc4n3C)cc2n1Cc1ccc(-c2ccccc2C(=O)O)cc1 [telmisartan] (10 µM),0.215,100% (inactive)
C[C@@H]1CC(=O)c2c(ccc3c2C(=O)c2cccc(O)c2C3=O)C1 [ochromycinone] (10 µM),-0.0461,105% (inactive)

Structure (SMILES),morphology score [1],SARS-CoV-2 infection rate [2]
Cc1ccc(-c2ccc(C)cn2)nc1 [abametapir] (10 µM),0.0247,106% (inactive)
O=C1NC(=S)NC(=O)C1C(=O)Nc1ccccc1 [merbarone] (10 µM),0.103,99% (inactive)
CC(=O)OC[C@H]1O[C@@H]([S-])[C@H](OC(C)=O)[C@@H](OC(C)=O)[C@@H]1OC(C)=O.CCP(CC)CC.[Au+] [auranofin] (0.833333 µM),0.3,79% (inactive)
Cc1ccc(S(=O)(=O)Nc2ccc3c(c2)c(C(=O)C(F)(F)F)cn3CC(=O)N[C@@H](CC(C)C)C(=O)O)cc1 (10 µM),0.0604,104% (inactive)
CC(CNC1CCCCC1)OC(=O)c1ccccc1 (stereo unspecified) [hexylcaine] (10 µM),-0.0327,112% (inactive)
C[N+](C)(C)CCOC(=O)CCC(=O)OCC[N+](C)(C)C [succinylcholine-chloride] (10 µM),-0.0136,110% (inactive)
Clc1ccc(C(c2ccccc2Cl)C(Cl)Cl)cc1 (stereo unspecified) [mitotane] (10 µM),-0.173,112% (inactive)
CNc1ncc2cc(-c3cc(NC(=O)NCCC(C)(C)C)c(F)cc3C)c(C)nc2n1 (10 µM),0.18,106% (inactive)
CCC1(C)CC(=O)NC1=O (stereo unspecified) [ethosuximide] (10 µM),0.0477,104% (inactive)
O=C(O)c1cc(/N=N/c2ccc(S(=O)(=O)Nc3ccccn3)cc2)ccc1O [sulfasalazine] (10 µM),0.0447,105% (inactive)
CN(C)CCOc1cc(-c2cn[nH]c2)ccc1NC(=O)C1COc2ccccc2O1 (stereo unspecified) (0.833333 µM),0.294,76.5% (inactive)
Cc1ccc(F)c(NC(=O)Nc2ccc(-c3cccc4[nH]nc(N)c34)cc2)c1 [linifanib] (10 µM),-0.188,118% (inactive)
COc1cccc(OC)c1-c1cc(C(=O)N[C@@H](CC(C)C)C(=O)O)nn1-c1ccnc2cc(Cl)ccc12 (10 µM),-0.0246,114% (inactive)
CC(=O)OC[C@H]1O[C@@H](n2ccc(=O)[nH]c2=O)[C@H](OC(C)=O)[C@@H]1OC(C)=O [uridine-triacetate] (10 µM),-0.0249,112% (inactive)
C[C@H]1C[C@H]2[C@@H]3CCC4=CC(=O)C=C[C@]4(C)[C@@]3(Cl)[C@@H](O)C[C@]2(C)[C@@]1(O)C(=O)CO [beclomethasone] (10 µM),0.101,89.5% (inactive)
COc1cc2c3cc1Oc1cc(ccc1O)C[C@@H]1c4c(cc(OC)c(O)c4Oc4ccc(cc4)C[C@@H]3N(C)CC2)CC[N+]1(C)C [tubocurarine] (10 µM),-0.0274,110% (inactive)
O=[N+]([O-])c1cncn1CCN1CCOCC1 [nimorazole] (10 µM),0.0962,91.5% (inactive)
C[N+](C)(C)CC(O)CC(=O)[O-] (stereo unspecified) [carnitine-(D/L)] (10 µM),-0.213,117% (inactive)
C1COC(NC(C2CC2)C2CC2)=N1 [rilmenidine] (10 µM),-0.0313,99.5% (inactive)
CN(C)Cc1ccc(S(=O)(=O)n2ccc(/C=C/C(=O)NO)c2)cc1 [resminostat] (0.833333 µM),-0.101,116% (inactive)
NC(=O)OCCCc1ccccc1 [phenprobamate] (10 µM),0.0438,102% (inactive)

Structure (SMILES),morphology score [1],SARS-CoV-2 infection rate [2]
O=C(O)c1ccc2cc(-c3ccc(O)c(C45CC6CC(CC(C6)C4)C5)c3)ccc2c1 (0.833333 µM),0.226,87.5% (inactive)
C[C@]12CC[C@H](O)CC1=CC[C@@H]1[C@@H]2CC[C@]2(C)C(n3cnc4ccccc43)=CC[C@@H]12 [galeterone] (0.833333 µM),-0.052,113% (inactive)
C=CC(=O)N1CCC[C@@H](n2nc(-c3ccc(Oc4ccccc4)cc3)c3c(N)ncnc32)C1 [ibrutinib] (10 µM),0.197,109% (inactive)
CN(C)CCN(Cc1ccccc1)c1ccccn1 [tripelennamine] (10 µM),-0.0386,110% (inactive)
CN1CCc2cc3c(cc2[C@H]1[C@@H]1OC(=O)c2c1ccc1c2OCO1)OCO3 [bicuculline-(+)] (10 µM),-0.0434,98% (inactive)
CCN(CC)CCOc1ccccc1C(=O)CCc1ccccc1 [etafenone] (10 µM),0.151,97.5% (inactive)
COc1ccc(C(=O)Nc2c(Cl)cncc2Cl)cc1OC1CCCC1 [piclamilast] (10 µM),0.363,107% (inactive)
COc1cc2ncnc(Nc3ccc(F)c(Cl)c3)c2cc1OCCCN1CCOCC1 [gefitinib] (10 µM),-0.249,112% (inactive)
Cc1cc([N+](=O)[O-])ccc1NS(=O)(=O)c1cc(Cl)ccc1Cl (0.833333 µM),0.153,101% (inactive)
NC(=O)Nc1cc(-c2cccc(F)c2)sc1C(=O)N[C@H]1CCCNC1 (0.833333 µM),0.11,106% (inactive)
CC(=O)Nc1c(I)cc(I)c(C(=O)O)c1I [acetriazoic-acid] (10 µM),0.138,112% (inactive)
COc1ccc2nc(NC(=O)Nc3ccccc3)sc2c1 [frentizole] (10 µM),-0.0784,114% (inactive)
CN(c1ccc(NC(=O)Nc2ccccc2)cc1)S(=O)(=O)c1cnn(-c2ccc(F)cc2)c1 (10 µM),0.268,83.5% (inactive)
Clc1ccc(C(c2ccc(Cl)cc2)C(Cl)(Cl)Cl)cc1 (10 µM),0.0848,106% (inactive)
COC(=O)C(c1ccccc1)C1CCCCN1 (stereo unspecified) (10 µM),0.0486,114% (inactive)
CC(C[N+](C)(C)C)OC(N)=O (stereo unspecified) [bethanechol] (10 µM),0.0417,106% (inactive)
Nc1cccc(-c2cc3c(Oc4cccc(O)c4)ncnc3[nH]2)c1 (0.833333 µM),0.0833,104% (inactive)
COC(=O)c1cc(OC)c2c(c1-c1c(C(=O)OC)cc(OC)c3c1OCO3)OCO2 [bifendate] (10 µM),0.0714,108% (inactive)
CN1[C@@H]2CC[C@H]1C[C@@H](OC(=O)c1cc(Cl)cc(Cl)c1)C2 [bemesetron] (10 µM),0.216,89.5% (inactive)
CC1=C(C(=O)OC2CCCCC2)C(c2ccc([N+](=O)[O-])cc2)C2=C(CC(C)(C)CC2=O)N1 (stereo unspecified) (0.833333 µM),-0.0965,104% (inactive)
CCC(=N\O)/C(C)=C/c1ccc(F)cc1 (10 µM),0.0411,110% (inactive)
